Bioassay records deposited in PubChem BioAssay by several laboratories.
GDH-TPI counter – inhibits GDH-TPI coupling enzymes, artifact for Mtb FBA screen; GDH-TPI coupled enzyme counterscreen, NADH absorbance; 360,000 tested, 1.2% active; inhibition, % at 4.8 µM; in the data active = inhibition above about 30%;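 also: 0% = DMSO wells and 100% = wells lacking the enzyme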
Mtb hypoxia rep – Mtb hypoxia fluorescent reporter inhibition. M. tuberculosis hypoxia-regulated fluorescent reporter, fluorescence. fluorescence inhibition, % (concentration not given with the values). 300,000 tested, 0.1% active. AID 1159583; in the data active = fluorescence inhibition mostly above about 23%, no sharp cut-off; inactive = mostly below about 17%
FBA Mtb inh – inhibitors of M. tuberculosis fructose-bisphosphate aldolase | P9WQA3 | purified M. tuberculosis FBA, fluorescence read-out | inhibition, % at 1 µM | 360,000 tested, 2.3% active | AID 588726; in the data active = inhibition above about 27%;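 also: 0% = vehicle and 100% = reference inhibitor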
Target sequence (P9WQA3 whole entry, looked up): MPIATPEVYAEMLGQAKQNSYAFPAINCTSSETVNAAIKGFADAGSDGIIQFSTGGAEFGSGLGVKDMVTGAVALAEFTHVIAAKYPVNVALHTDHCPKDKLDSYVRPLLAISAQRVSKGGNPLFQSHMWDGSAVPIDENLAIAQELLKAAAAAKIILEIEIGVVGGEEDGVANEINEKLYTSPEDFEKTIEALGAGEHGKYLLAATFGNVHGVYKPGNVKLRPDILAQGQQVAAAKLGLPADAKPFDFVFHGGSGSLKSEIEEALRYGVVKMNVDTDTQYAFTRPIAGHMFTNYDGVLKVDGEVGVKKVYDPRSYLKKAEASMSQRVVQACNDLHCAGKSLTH
PrP UTR inh – inhibition of PrP 5' UTR reporter expression | cell-based PrP 5' UTR mRNA reporter, plate reader | 340,000 tested, 0.35% active | inhibition, % (concentration not given with the values); in the data active = inhibition above about 52%; also: 0 = median of the neutral control wells
PrPC TRFRET – inhibitors of human cell surface prion protein PrPC | 370,000 tested, 0.43% active | TR-FRET read-out | inhibition, % at 13.8 µM | P04156; in the data active = inhibition above about 24%; also: 0% = median of the test wells and 100% = reference compound wells
Y pestis TopoI – inhibitors of Yersinia pestis topoisomerase I | Y. pestis Topo-I cleavage product accumulation, plate reader | activity, % at 10 µM | 360,000 tested, 0.064% active; in the data active = activity above about 50%, passing the limit was not always enough
* hit, by the source's call; ! = not confirmed by another sample. Shown are actives, neighbours in structure and some others; about 3.8% of the full set was active somewhere.

Results for CN(c1ccccc1)c1ccc(/C=N/N2CCOCC2)cc1 ?
GDH-TPI counter: 31*; FBA Mtb inh: 0; PrP UTR inh: -173; PrPC TRFRET: -3; Y pestis TopoI: 2

What do the screens show for `CC(=O)CC(O)CC(=O)C1OC(=O)CCCCCCCCc2ccccc21` (stereo not drawn)?
Mtb hypoxia rep: 3

Results for Cc1cc(C)nc(N=C(N)Nc2ccc(-c3ccccc3)cc2)n1 ?
Mtb hypoxia rep: -8

Results for CC(Oc1ccc2c(c1)oc(=O)c1ccccc12)C(=O)NCCN1CCOCC1 (stereo not drawn) ?
GDH-TPI counter: 5; Mtb hypoxia rep: 16; FBA Mtb inh: 60*; PrP UTR inh: -3; PrPC TRFRET: -4; Y pestis TopoI: -1

Results for CCOC(=O)N1CCN(c2nc(-c3ccc(Cl)cc3)cs2)CC1 ?
GDH-TPI counter: 2; Mtb hypoxia rep: -3; FBA Mtb inh: 1; PrP UTR inh: -41; PrPC TRFRET: 2; Y pestis TopoI: 9

How did CCOC(=O)Cc1cc(=O)n2[nH]cc(-c3cccc(Br)c3)c2n1 do in these assays?
GDH-TPI counter: 8; Mtb hypoxia rep: -4; FBA Mtb inh: 26; PrP UTR inh: 1; PrPC TRFRET: 7; Y pestis TopoI: 16

How did CC(CC(=O)Nc1ccc(C)cc1C)=NNC(=O)C(C)C do in these assays?
Mtb hypoxia rep: -7

How did COC1=C/C(=C/c2c(N)n3nc(CC(=O)N4CCCCC4)sc3nc2=O)C=CC1=O do in these assays?
GDH-TPI counter: 34*; FBA Mtb inh: 2; PrP UTR inh: -1; Y pestis TopoI: -4

Results for N#CCCn1cc(C=NO)c(-c2ccccc2)n1 ?
Mtb hypoxia rep: 6

What do the screens show for `O=C(NCC1CCCO1)c1ccc2c(c1)N(Cc1ccccc1)CCS2` (stereo not drawn)?
GDH-TPI counter: -8; Mtb hypoxia rep: 11; FBA Mtb inh: 141*; PrP UTR inh: -5; PrPC TRFRET: 10; Y pestis TopoI: 2

How did CN1CC2C3C(=O)N(Cc4ccccc4)C(=O)C3[C@](C)(C1=O)N2C(=O)c1ccccc1 (stereo partly drawn) do in these assays?
Mtb hypoxia rep: 20

How did CCOC(=O)C1C2COc3cc(OC)ccc3C2N2C(=O)N(c3ccc(Br)cc3)C(=O)[C@]12C (stereo partly drawn) do in these assays?
Mtb hypoxia rep: 1

How did COc1cc2c(cc1OC)-c1cc(Nc3ccc4c(c3)OCCO4)nc(=O)n1CC2 do in these assays?
GDH-TPI counter: 36*; FBA Mtb inh: 3; PrP UTR inh: 6; PrPC TRFRET: 6; Y pestis TopoI: -6

Results for O=C(Nc1ccc(-c2nc3ncccc3o2)cc1)c1ccc(Br)o1 ?
GDH-TPI counter: 57*; Mtb hypoxia rep: -5; FBA Mtb inh: 14; PrP UTR inh: -41; PrPC TRFRET: 1; Y pestis TopoI: -5

What do the screens show for `CCOC(=O)C1C(=O)C=C(C=Cc2ccc(N(C)C)cc2)CC1c1ccccc1` (stereo not drawn)?
Mtb hypoxia rep: 5

How did O=C(Cn1cc(C(F)(F)F)ccc1=O)NN=Cc1ccccc1 do in these assays?
Mtb hypoxia rep: 11

What do the screens show for `Cc1cc(C)c2c3c(sc2n1)C(c1cccc(F)c1)C(C#N)=C(N)O3` (stereo not drawn)?
GDH-TPI counter: 9; Mtb hypoxia rep: 1; FBA Mtb inh: 64*; PrP UTR inh: -23; PrPC TRFRET: -3; Y pestis TopoI: 7

Results for O=C(COC(=O)c1cc(Cl)nc(Cl)c1)NCCc1ccc(F)cc1 ?
GDH-TPI counter: 4; Mtb hypoxia rep: 26*; FBA Mtb inh: 5; PrP UTR inh: -7; PrPC TRFRET: -4; Y pestis TopoI: 3

What do the screens show for `CN(C)Cc1c(O)ccc2oc(Cc3ccccc3)cc12`?
GDH-TPI counter: -5; Mtb hypoxia rep: 10; FBA Mtb inh: -1; PrP UTR inh: 10; PrPC TRFRET: -10; Y pestis TopoI: -11

What do the screens show for `COc1ccc(NC(=O)CON=C2CCCc3nonc32)c(OC)c1`?
Mtb hypoxia rep: 14

How did O=C(CN1C(=O)S/C(=C\c2ccccc2F)C1=O)NC1C=CS(=O)(=O)C1 (stereo not drawn) do in these assays?
GDH-TPI counter: 31*; Mtb hypoxia rep: 1; FBA Mtb inh: -2; PrP UTR inh: -11; PrPC TRFRET: 3; Y pestis TopoI: -2

How did N#C/C(=C(/O)CSc1ccccc1C(=O)O)c1nc2ccccc2s1 do in these assays?
GDH-TPI counter: 73*; Mtb hypoxia rep: 5; FBA Mtb inh: -4; PrP UTR inh: -12; PrPC TRFRET: -6; Y pestis TopoI: 1

How did COc1cc(-c2ccc3oc(-c4cccc(C)c4)c(C#CC4(O)CCCCC4)c3c2)cc(OC)c1OC do in these assays?
GDH-TPI counter: 35*; FBA Mtb inh: 117*; PrP UTR inh: -9; PrPC TRFRET: -5; Y pestis TopoI: 14

What do the screens show for `Cc1cccn2c(=O)c3cc(C(=O)N4c5ccccc5CC4C)n(C)c3nc12` (stereo not drawn)?
GDH-TPI counter: 8; Mtb hypoxia rep: -1; FBA Mtb inh: 0; PrP UTR inh: -12; PrPC TRFRET: 1; Y pestis TopoI: -6

How did CC(=NNC(=O)C(O)c1ccccc1)c1ccc(C)s1 (stereo not drawn) do in these assays?
Mtb hypoxia rep: -8

What do the screens show for `O=C(CSc1cccc2cccnc12)N/N=C/c1ccc(O)cc1`?
GDH-TPI counter: 47*; FBA Mtb inh: 16; PrPC TRFRET: -11; Y pestis TopoI: -5

How did CC(=O)c1cc2ccc(O)cc2oc1=O do in these assays?
GDH-TPI counter: 10; FBA Mtb inh: active; PrPC TRFRET: 10; Y pestis TopoI: 27

How did CCn1cc(/C=C(\NC(=O)c2ccc(OC)c(OC)c2)C(=O)N2CCOCC2)c2ccccc21 do in these assays?
GDH-TPI counter: 28; Mtb hypoxia rep: 10; FBA Mtb inh: -3; PrP UTR inh: -15; PrPC TRFRET: -2; Y pestis TopoI: 16

How did CC1CN(S(=O)(=O)c2ccc(C(=O)Nc3nccs3)cc2)CC(C)O1 (stereo not drawn) do in these assays?
GDH-TPI counter: 43*; Mtb hypoxia rep: 11; FBA Mtb inh: 2; PrP UTR inh: -1; PrPC TRFRET: 4; Y pestis TopoI: -6

How did Oc1[nH]c2ccc(Br)cc2c1N=NC(=S)N1CCOCC1 do in these assays?
GDH-TPI counter: 26; Mtb hypoxia rep: 39*; FBA Mtb inh: -3; PrP UTR inh: 31; PrPC TRFRET: 16; Y pestis TopoI: -2

Results for Cc1cc(C)c(C(=O)/C=C/c2ccc(C(C)C)cc2)c(=O)[nH]1 ?
GDH-TPI counter: 42*; Mtb hypoxia rep: 1; FBA Mtb inh: -1; PrP UTR inh: -10; PrPC TRFRET: 6; Y pestis TopoI: 13
